# Source: PubChem (National Center for Advancing Translational Sciences (NCATS))
# NS1 inh – inhibitors of influenza NS1 protein function; Potency, µM (highest dose often 46.1 µM); actives 0.4% (n = 270,000); note: actives are rising curves; nearly all actives have a fitted effect of over 50% in size
#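 Read-out: OD600 growth recovery of NS1-expressing budding yeast. Cells grown overnight at 30C in -URA glucose medium, washed, resuspended and diluted 1:100 in 2% galactose assay medium, pH 6.0. Same strain lacking NS1 served as positive control.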
# SARS PLP yeast – blocks SARS-CoV papain-like protease in a yeast assay; actives 0.19% (n = 330,000); S. cerevisiae expressing SARS-CoV PLpro, growth rescue; Potency, µM (series often up to 32.9 µM), usual class: activators; note: nearly all actives have a fitted effect of over 55% in size
# Cycloheximide cs – affects cycloheximide protein synthesis inhibition readout, counter-screen; max response, %; actives 12% (n = 300,000); cell reporter, cycloheximide protein synthesis inhibition counterscreen; in the data active = max response mostly above about 13%, no sharp cut-off; inactive = mostly below about 14%; note: read at 38.3 µM for the half of the compounds with a filed dose
# Shiga toxin inh – Shiga toxin inhibition | actives 9.2% (n = 290,000) | inhibition, % at 38.7 µM | Vero cells, Shiga toxin protein synthesis inhibition reporter; in the data active = inhibition mostly above about 28%, no sharp cut-off; inactive = mostly below about 43%
# Pf growth 96h – P. falciparum growth inhibition at 96 hours; Potency, µM (top dose mostly 28.7 µM), actives largely listed as inhibitors; AID 504834; P. falciparum luciferase reporter growth, 96 h; actives 6.9% (n = 320,000); active = well fitted inhibition curve with a large enough effect; inconclusive = small, poorly fitted or top-dose-only effect, or another doubt; inactive = no such curve, though single readings can be large or run the other way
#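 Parasite growth measured via integrated firefly luciferase reporter in P. falciparum. Infected erythrocytes at 2% hematocrit, 0.05% parasitemia final were treated 96 hours at 37 C under 5% CO2, and luminescence was read.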
# Pf growth 48h – inhibits P. falciparum growth in the first generation, 48 h | Potency, µM (titrated, usually from 28.7 µM), actives largely listed as inhibitors | actives 5.9% (n = 310,000) | P. falciparum luciferase growth in erythrocytes, 48 h; active = well fitted inhibition curve with a large enough effect; inconclusive = small, poorly fitted or top-dose-only effect, or another doubt; inactive = no such curve, though single readings can be large or run the other way
#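 First compound was added to culture medium, then infected red cells at 0.1% parasitemia and 2% hematocrit (final). After incubation at 37 C under 5% CO2, luciferase detection reagent was dispensed and light output recorded.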
# Hits are given with their value; – = inactive; ? = inconclusive; · = not tested or not shown; [ ] = another dose, or the depositor's remark. Sampled rows, rich in hits. Any-hit rate of the full collection: about 21%. Unless noted, calls come from the whole dose curve.
SMILES,NS1 inh,SARS PLP yeast,Cycloheximide cs,Shiga toxin inh,Pf growth 96h,Pf growth 48h
CN(CC(=O)Nc1ccc2c(c1)OCCO2)Cc1nc2ccccc2c(=O)[nH]1,·,–,·,·,–,–
CC(C)Oc1cccc(C(=O)Nc2ncn[nH]2)c1,–,–,–,–,?,–
C/C(=N\NC(=O)c1cc(C)[nH]n1)c1cccs1,·,–,–,59,–,–
Cc1nc(Cl)sc1C(=O)Nc1ccc(C(F)(F)F)cc1,–,–,20,·,–,–
O=C(Nc1ccccc1[N+](=O)[O-])c1cncc(Br)c1,·,–,27.6,–,–,–
O=C(CSc1ccc2ccccc2c1)Nc1ncccn1,–,–,–,–,–,–
COc1ccc(S(=O)(=O)N2CC(O)CC2C(=O)Nc2cccnc2)cc1 (stereo not given),–,–,–,–,–,–
Cc1cc(C)n(C(C)CNS(=O)(=O)c2ccc(Cl)cc2)n1 (stereo not given),–,–,–,–,–,–
COC(=O)NNC(=O)c1ccccc1C,–,–,–,–,·,–
CCOC(=O)c1cnc(-c2ccccc2)nc1N(C)C,–,–,48,120,·,–
COc1ccc2cc(C#N)c(N3CCOCC3)nc2c1,–,–,–,–,–,–
Cc1nc(CSc2n[nH]c(=O)n2-c2cccc(F)c2)cs1,–,–,–,–,–,–
O=C(Nc1ccc2c(c1)OCO2)c1ccc(Cl)s1,–,–,78,81,–,·
COc1ccccc1NS(=O)(=O)c1cccc(C(=O)N/N=C2\CC(=O)CC(C)(C)C2)c1,–,–,–,–,?,13µM
CS(=O)(=O)Nc1ccc(C2=NN(C(=O)c3cccc(F)c3)C(c3cccs3)C2)cc1 (stereo not given),?,–,–,–,–,?
COc1ccccc1CNC(=O)c1cccc(S(=O)(=O)N(C)c2ccccc2)c1,·,–,·,·,?,?
CCN1CCN(c2ccc(NC(=O)Cc3ccccc3)cc2)CC1,–,–,15,67,–,–
O=S(=O)(NC(=S)c1ccccc1)c1ccc(F)cc1,–,–,–,–,–,–
O=C(CCn1nnc2ccccc21)N1CCC(O)(c2cccc(F)c2)CC1,–,–,–,–,–,–
O=C(NCCSc1ccccc1)c1ccc(CN2CCOCC2)cc1,–,–,35.5,62.5,–,–
CN(c1ccccc1)c1ccc(/C=N/N2CCOCC2)cc1,–,–,84,61,–,–
C/C(=N\NC(=O)COc1cc(C)cc(C)c1)c1ccc(N2CCOCC2)cc1,–,–,–,–,?,?
Cc1cccc(C)c1NC(=O)CCCSc1nnc(-c2ccc(F)cc2)n1-c1ccccc1,–,–,–,–,11.7µM,–
O=C(NCC1CCCO1)c1ccccc1NS(=O)(=O)c1cc([N+](=O)[O-])ccc1Cl (stereo not given),·,–,·,·,·,·
O=C(COC(=O)c1ccccc1NC(=O)c1ccco1)Nc1ccc2c(c1)OCO2,–,–,16.8,–,–,–
SMILES,NS1 inh,SARS PLP yeast,Cycloheximide cs,Shiga toxin inh,Pf growth 96h,Pf growth 48h
C/C(=N\NC(=O)c1cccc(Cl)c1)c1cccc(NC(=O)C(C)C)c1,–,–,30,46,?,–
CCN(CC)S(=O)(=O)c1ccc(N2CCOCC2)c(NC(=O)C2CC2)c1,·,–,·,·,?,?
COc1ccc(S(=O)(=O)n2[nH]c(=O)c(CCO)c2C)c([N+](=O)[O-])c1,–,–,–,–,–[1.15 µM],–
CCSCCc1nnc(NC(=O)Nc2cccc(C(F)(F)F)c2)s1,–,–,–,–,?,5.2µM
CCCC(C)C(=O)Nc1nc(C)c(-c2csc(Nc3ccccc3OC)n2)s1 (stereo not given),–,–,–,–,9.28µM,?
CCOc1ccc(S(=O)(=O)NNS(=O)(=O)c2ccc(C)cc2C)cc1,–,–,–,–,–,–
CO[C@]12C(COC(N)=O)C3=C(C(=O)C(C)=C(N)C3=O)N1CC1NC12 (stereo not given in full),·,·,·,·,0.601µM,0.239µM
COc1ccc(COC(=O)CNC(=O)C2CCCCC2)cc1F,·,–,·,·,·,·
c1csc(CSc2nc3ccccc3s2)c1,–,–,34,136,?,–
Oc1ccc(/C=N/N2CCN(c3ccccn3)CC2)cc1,–,–,27,101,–,–
CCc1ccccc1OCC(=O)Nc1cc(S(=O)(=O)N(CC)CC)ccc1N1CCOCC1,·,–,·,·,1.17µM,1.31µM
N/C(=N\OC(=O)C1CCCCC1)c1ccc(Br)cc1,–,–,22.7,51.2,–,–
C=CCSc1nnc(-c2nnc(SCC=C)n2CC)n1CC,–,–,–,–,11.7µM,10.4µM
Cc1ccc(C(=O)Nc2ccc(C(=O)N/N=C/c3cccnc3)cc2)cc1,–,–,–,–,?,–
Cc1cccc(Nc2n[nH]c(=S)s2)c1C,–,–,–,–,–,–
Cc1cc(C2(c3ccc(O)c(C)c3)OC(=O)c3ccccc32)ccc1O,–,–,–,–,–,–
Cc1cc(C)n(-c2ccc(C(=O)Oc3ccc4c(c3)OCO4)cc2)n1,–,–,18,32,–,–
CC(C)CCCC(C)NC(=O)c1cc(S(=O)(=O)N2CCCCC2)ccc1N1CCOCC1 (stereo not given),·,–,·,·,9.28µM,?
CCC1CCc2c(sc3nc(SCC(=O)NCc4ccco4)n(-c4ccccc4)c(=O)c23)C1 (stereo not given),–,–,–,–,–,11.7µM
C=CCN1C(=O)c2ccc(C(=O)N(CC)CC(=O)Nc3ccc(OC)cc3)cc2C1=O,·,–,·,·,–,?
CC1(C)Cc2c(cnn2-c2cccc(F)c2)C(NC(=O)c2csnn2)C1 (stereo not given),–,–,–,–,6.6µM,–
O=C(NC(=S)Nc1ccc(N2CCOCC2)cc1)c1ccc(Cl)cc1,–,–,–,–,–,–
COc1ccc(OC)c(/C=N/NC(=O)c2[nH]nc3c2CCc2ccccc2-3)c1,–,–,–,–,–,–
COc1ccccc1C(C)NC(=O)c1ccc(C)o1 (stereo not given),–,–,–,–,13.1µM,·
CC(=O)Nc1ccc(S(=O)(=O)NC2C3(C)CCC(C3)C2(C)C)cc1 (stereo not given),–,–,–,–,–,–
CNc1c(NC(=O)C2CCC(C)CC2)c(=O)oc2ccccc12 (stereo not given),–,–,–,–,–,–
COc1cc(COCC(O)CN2CCc3ccccc3C2)cc(OC)c1OC (stereo not given),–,–,–,–,–,–
